# Compound activity from PubChem.
# NADH coupling = blocks coupling enzymes of NAD/NADH assays | coupled PK/LDH NADH assays, four targets | IC50, µM (highest dose often 10 µM), inactives show at the top dose inhibition | 65,000 tested, 0.02% active;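 active = single-dose screening hits from any of four coupled enzyme assays that gave an IC50 when retested across doses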;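 note: the DPM-DC format reads NADH fluorescence rather than 340 nm absorbance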
# Spn MK inh = blocks S. pneumoniae mevalonate kinase | purified MK, PK/LDH-coupled NADH absorbance 340 nm | inhibition, % at 10 µM | 65,000 tested, 0.48% active | AID 555;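 active = ranked among the strongest by inhibition in the single 10 µM screen, a fixed top-ranked set picked for dose follow-up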
# Fluor 339 460 = intrinsic fluorescence of library compounds, ex339/em460 – biochemical, MLSMR library, data from DPM-DC assay, artefact control, profiling panel | 65,000 tested, 5.5% active | compound autofluorescence, ex339/em460 nm, NADH buffer; hits give high values; 1 = no-compound wells, NADH background | fluorescence fold increase at 10 µM;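 active = at 10 µM, mean starting fluorescence two-fold or more over control wells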;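 note: signal is the first read of a kinetic run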
# Abs 340nm = absorbance at 340 nm; compound absorbance at 340 nm, fold over control; fold change at 10 µM; 65,000 tested, under 10 active;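 active = at 10 µM dose, initial 340 nm absorbance at least 2 fold that of control wells; inactive = change under 2 fold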;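 note: initial absorbance extrapolated from kinetic A340 decline of NADH oxidation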
# Spn DPM-DC inh = S. pneumoniae DPM-DC inhibition. AID 556. purified DPM-DC, PK/LDH coupled NADH fluorescence. 65,000 tested, 0.49% active. calls only at 10 µM;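 active = the 320 compounds with the highest percent inhibition in the single-dose primary screen, excluding strongly autofluorescent ones, cut at about 32% in these data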;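 note: kinetic rate of NADH fluorescence loss reporting ADP formed by the decarboxylase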
# Spn PMK inh = inhibitors of Streptococcus pneumoniae phosphomevalonate kinase | purified PMK, PK/LDH-coupled NADH absorbance 340 nm | inhibition, % at 10 µM | 65,000 tested, 0.49% active | AID 539;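 active = top-ranked compounds by inhibition in the single 10 µM screen, taking a fixed number of the strongest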;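 note: 0% = full reaction with DMSO carrier and 100% = background rate without enzyme reaction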
# * marks the source's active call; other numbers are inactive results; i = inactive; / = no result given; + = active, no number. In the library only some 6.5% were active in any assay of this set; here they are far more common.
SMILES,NADH coupling,Spn MK inh,Fluor 339 460,Abs 340nm,Spn DPM-DC inh,Spn PMK inh
CCCC(=O)C1=C(c2ccccc2)C(C#N)(C#N)C(C#N)=C1N,8%,13,1.2,1.1,i,2
O=c1c2ccccc2nc(-c2ccccc2)n1Cc1ccco1,4%,8,1.2,0.99,i,3
COc1ccc(Cl)cc1NC(=O)CN1CCC(n2nnc3cc(F)ccc32)CC1,10%,9,1.1,1,i,11
CCC(=O)n1nc(NCc2ccccc2OC)nc1NCc1ccccc1OC,4%,3,1.1,1,i,9
O=C(Nc1ccccc1)C1CC=CCC1C(=O)OCC1CCCO1 (stereo not given),4%,1,1,1,i,7
CCOC(=O)c1oc2ccccc2c1NC(=O)c1cccc(OC)c1OC,3%,10,1.2,0.99,i,13
CC1CN(C(=O)c2cc3c(s2)CCC3)CC(C)O1 (stereo not given),3%,1,1.1,1,i,7
Cc1cc(O)c(C=Nc2cccc(Cl)c2)c(=O)o1,16%,5,0.5,1,+,0
Cc1ccc2oc(-c3ccc(NC(=O)CC(C)C)cc3)nc2c1,3%,2,2.2*,1.1,/,4
CCOC(=O)c1c(-c2ccc(OC)cc2)nc2nonc2c1N,3%,0,1.3,1.2,i,0
CCN(CC)C(NC(=O)c1ccccc1)C(=O)c1ccccc1 (stereo not given),4%,7,1.1,1,i,5
O=C(c1ccco1)N1CCN(C(=O)c2cnn3c(C(F)(F)F)cc(-c4cccs4)nc23)CC1,6%,7,3.6*,1.1,/,5
COC(=O)c1ccc2c(c1)N(C)CCS2,3%,1,2.1*,1.1,/,4
COc1ccc(-c2nc(C#N)c(NCCCN(C)C)o2)cc1OC,8%,33,3.1*,1,/,16
O=c1[nH]c2cc3c(cc2cc1C(c1nnnn1C1CCCCC1)N1CCSCC1)OCCO3 (stereo not given),3%,0,2.4*,1,i,17
CCOC(=O)c1ccc(NC(=O)Cn2cc3c(n2)CCC(C)C3)cc1 (stereo not given),5%,8,1,0.99,i,13
COc1ccc(CNc2oc(COc3ccccc3)nc2C#N)cc1,7%,5,0.96,1,i,16
COCC(=O)N(Cc1cc2cc(OC)ccc2[nH]c1=O)c1ccc(C)cc1,9%,1,2.1*,1.1,/,16
CCOc1ccc(S(=O)(=O)Nc2ccccc2C(=O)NCC2CCCO2)cc1 (stereo not given),7%,5,2.1*,1,/,8
Cc1c(OCc2nn[nH]n2)ccc2c3c(c(=O)oc12)CCC(C)C3 (stereo not given),1%,0,3.8*,1.1,/,2
CCOc1ccc(-c2cc(NC(=O)Cn3ncc4c3-c3ccccc3OC4)on2)cc1OCC,4%,5,1.1,1,i,7
COc1cccc(/C=N/n2c(SC)nnc2-c2ccccc2)c1OC,1%,1,2.1*,1.1,/,0
O=c1oc2cc(OCc3nn[nH]n3)ccc2c2c1CCCC2,2%,0,3.8*,1.1,/,3
CCCCn1c2c(c(=O)n(C)c1=O)C(c1ccc(OC)cc1)N1CCCCCC1=N2 (stereo not given),5%,0,1.3,1.1,i,11
COc1ccc(NC(=O)N(CCCN(C)C)Cc2cc3cc(OC)ccc3[nH]c2=O)cc1,8%,7,1.8,1.1,i,16
O=C(Nc1ccc(-c2noc(CCc3ccccc3)n2)cc1)c1cccnc1,3%,9,1.1,1.1,i,0
CCOc1ccc2[nH]c(=O)c(CN(Cc3ccc(C)cc3)C(=O)N3CCCC3)cc2c1,9%,0,2.6*,1,i,11
COc1ccc(C)cc1NC(=O)c1cnc2scc(C)n2c1=O,5%,0,2.1*,1.1,/,9
COc1ccc(N(Cc2cc3ccccc3[nH]c2=O)C(=O)C2CCCO2)cc1 (stereo not given),4%,12,1.3,1,i,0
